# ± gives the standard deviation of the averaged measurements. Over roughly 25,000 sequences, “ln(normalized median fluorescence intensity)” has its median near 8.9; the highest 2% begin near 10. For the sample, the highest values were picked, then their nearest neighbours and some sequences at random.
# Tested on: PfAP2-LT AP2 domain (GST-tagged)
# Assay: gcPBM binding intensity (ln(normalized median fluorescence intensity)); higher = stronger DNA binding
# In short: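 An Agilent 4 × 180k array of primer-extended double-stranded 36-bp intergenic genomic probes, with negative controls, was incubated for 1 h with GST-tagged P. falciparum DNA-binding domains expressed in E. coli. Alexa488 anti-GST antibody detected bound protein, scanned at 488 nm. Binding intensity is the highest Masliner-normalised natural-log median intensity across replicate spots of either probe orientation.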
row,Sequence,gcPBM binding intensity (ln)
1,AAAAAAAAAAAAAAAGCACACATCATATTTTAATTC [CACACA_site9109],8.87 ± 0.28
2,CACCCATACACATACAAACACACATTCTATATATAT [CACACA_site1600],9.28 ± 0.46
3,ATATATTATATTTAAGTGCATTAATTAAAATGCTTA [GTGCAC_site9403],8.34 ± 0.36
4,ATATATATAAAACACACACACAAAAAAAATAAAGAC [CACACA_site117],10.1 ± 0.28
5,AAAAAAAAAAGACACACACACACACGGAGATATATA [CACACA_site6216],10.4 ± 0.19
6,AAAAAACAAAAACACACGCACACAAAAAAAAAAAAA [CACACA_site802],9.4 ± 0.33
7,TAAAACAAAATGGTAACACACACATATATATATATA [CACACA_site8590],9.87 ± 0.15
8,CTTACCAAAAAACACACACACACAAAATATATAAAT [CACACA_site1870],10.1 ± 0.24
9,TACATATATATAAATACACACACACCCACCTTATAA [CACACA_site9346],9.88 ± 0.15
10,AATACATATAAAAGTACACACACACCCATATATATA [CACACA_site8220],9.97 ± 0.13
11,AAAGAAAAAAAAAACACACACACACGCATTCAATAT [CACACA_site6169],10.1 ± 0.13
12,TACACCCACCAACACACACACACACCCAAAAAAAAA [CACACA_site498],10.1 ± 0.14
13,TATTCCCCCAAACACACACACACACCCACATACCAC [CACACA_site2304],10.5 ± 0.13
14,TACAAACAGACATATACACACAAAAAAAAAATAAAA [CACACA_site2562],9.16 ± 0.43
15,CATAAATGTATATAAACATGCAAGGACAGACTTTTA [TGCATGCA_site900],8.92 ± 0.37
16,AATGTATATAATATTAATATGTAAATATATAATCAA [CACACA_negctrl_site1683],8.72 ± 0.39
17,GATACATAGAAACACACACACATACATATATACATA [CACACA_site3438],9.92 ± 0.26
18,GTAATTATTAATAAAACATGCGTATAAAATTTTCTC [TGCATGCA_site50],8.62 ± 0.46
19,TTTTTAATCATAATATGTACATATAAAAATGGTTTG [XGTACX_site3996],8.54 ± 0.41
20,TATACACCCAGACACACACACACACCCAAAAAAAAA [CACACA_site497],10.2 ± 0.3
21,CAAAAATAAACTATAGTACACACTTATTATTATGAA [CACACA_site2702],8.8 ± 0.49
22,GTTATAGAAGCATTCACACACACACCCACATACACA [CACACA_site1465],10.1 ± 0.11
23,GATAAAATAGGACCATATTCTTTAAAACGATAAAAT [XGTACX_negctrl_site405],8.73 ± 0.51

row,Sequence,gcPBM binding intensity (ln)
1,TTTCTTTTTTTTTTTTTTTCTGGCTTTTTCTCTTTT [TGCATGCA_negctrl_site599],8.69 ± 0.49
2,TTTATAATATGTTATACATGCAGGTACCTTTTTGTA [TGCATGCA_site746],8.9 ± 0.46
3,TTTTTTCTTTTATGTGAAATGTAATATTGTTATATA [GTGCAC_negctrl_site715],8.51 ± 0.52
4,ATTTGGCATAAACACACACACACACCCACCCACATA [CACACA_site8096],10.1 ± 0.37
5,AAAAAAACACACACATATATATATATATATATATAT [GTGCAC_negctrl_site498],10.2 ± 0.16
6,ATTTTGATGATGTATGCACACATTGAAAATGAGAAA [CACACA_site2916],8.97 ± 0.57
7,ATATATATATATATATGTACATATGTATATTTTTTT [XGTACX_site1299],9.77 ± 0.44
8,AACCACATACATATAACACACATATACAATATATAT [CACACA_site8607],9.29 ± 0.39
9,CATACACATACACATACACACGCATAGAAACATACG [CACACA_site8666],9.55 ± 0.51
10,TGAGGTAACTAAATATGTACGTAACGAAGATACATA [XGTACX_site8231],8.96 ± 0.5
11,AATAAAATAATAGGCACACATATATATATATATTAT [CACACA_site273],9.2 ± 0.37
12,GATACAAAATGGGGAACACACACATATATATATATA [CACACA_site9278],10.1 ± 0.22
13,ATCAGATATATATATTGTACATTTATATATAAATCA [XGTACX_site1960],8.62 ± 0.46
14,TACATATACATATACACACACACACCCAAATAAATA [CACACA_site1344],10.04 ± 0.05
15,AAGGATATAACATACACACACACACGGATATAAATA [CACACA_site7867],10.2 ± 0.37
16,TATAAAAAAATATATATATATATATATATATAAATA [TGCATGCA_negctrl_site22],9.09 ± 0.37
17,ATTATATTTATGTTGGTGCATTATACATGAAATTTA,8.68 ± 0.4
18,AATATACAAATTACAAGTACAAATCAATATTATATG [XGTACX_site7521],8.9 ± 0.42
19,TATATCTTAATATACACACACACATATATATATATA [CACACA_site4968],9.71 ± 0.014
20,CATACATACGGACACACACACATATATATATATATA [CACACA_site5598],10.3 ± 0.15
21,AGAGAGAGAAATACAAGTACATGTGAAACCAATCTA [XGTACX_site2767],9.04 ± 0.46
22,CACGCATACAGACACACACACACACCGATATATATA [CACACA_site8113],10.1 ± 0.37
